# Screening results (PubChem BioAssay)
# Nrf2 block – Nrf2 qHTS screen for inhibitors. A549 ARE-Fluc reporter, luciferase luminescence, 18-24 h. Potency, µM (highest dose often 46 µM), for the others: at the highest dose activity change, negative = inhibition, usual class: inhibitors. 2.1% of 360,000 active. AID 504444, 2011; further: on the % scale 0 is the no-effect control and ±100 the full control effect; nearly all actives have a fitted effect of over 60% in size
#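 Nrf2 function is reported as luminescence of an ARE-controlled luciferase in A549 cells. Compounds were tested at several concentrations, and a CellTiter-Fluor read on the same wells flagged cytotoxicity.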
# A549 viability – Nrf2 qHTS screen for inhibitors: counterscreen for cytotoxicity; Potency, µM (series often up to 46 µM), without a hit: at the highest dose activity change, negative = cytotoxicity, hits mostly inhibitors; A549 ARE-Fluc cells, CellTiter-Fluor viability, 18-24 h; AID 504648, 2011; 0.16% of 390,000 active; further: on the % scale 0 is the no-effect control and ±100 the full control effect
#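 A549 ARE_Fluc cells in 5% FBS OPTI-MEM were exposed to compounds in concentration-response for 18-24 h at 37 deg C. Viability was read by CellTiter-Fluor fluorescence (Ex 405/Em 525) after 30 min, before the luciferase read.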
# Nrf2 ARE act – qHTS of Nrf2 Activators; AREc32 ARE-luciferase reporter (MCF7-derived line), luminescence, 24 h; Potency, µM (highest dose often 46.1 µM), for the others: at the highest dose activation, actives largely listed as activators; 0.31% of 410,000 active; further: % of control where 0% means no effect; nearly all actives have a fitted effect of over 65% in size
#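 ARE-driven firefly luciferase activity in AREc32 cells measured after a 24 hr compound exposure at 37 deg C, using Steady-Glo reagent and a 30 min room-temperature hold.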
# IDH1 R132H inh – qHTS for Inhibitors of mutant isocitrate dehydrogenase 1 (IDH1): qHTS | IDH1-R132H enzyme, NADPH consumption, diaphorase/resazurin fluorescence | AID 602179, 2012 | 0.093% of 390,000 active | Potency, µM (titrated, usually from 76.6 µM), inactives show at the top dose activity change, negative = inhibition, most hits filed as inhibitors; further: on the % scale 0 is the no-effect control and ±100 the full control effect; nearly all actives have a fitted effect of over 65% in size
#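 IDH1-R132H (0.5 ug/mL) preincubated 30 min with compound, then NADPH (0.016 mM) and alpha-KG (2 mM) added; 80 min at RT, pH 7.5. Remaining NADPH coupled via diaphorase/resazurin to fluorescence (540/590 nm); concentration-response curves normalized to no-enzyme control.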
# ELG1 repair inh – qHTS screen for small molecules that inhibit ELG1-dependent DNA repair in human embryonic kidney (HEK293T) cells expressing luciferase-tagged ELG1 | Potency, µM (series often up to 46.1 µM), inactives show at the highest dose activity change, negative = inhibition, usual class: inhibitors | HEK293T ELG1-luciferase reporter, luminescence, 16 h; DNA damage induced by 5-fluorouridine | 2.3% of 330,000 active; further: on the % scale 0 is the no-effect control and ±100 the full control effect; nearly all actives have a fitted effect of over 55% in size
#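 HEK293T cells expressing luciferase-tagged ELG1 (2,000/well) received 5-Fluorouridine plus compound or DMSO for 16 hr at 37 °C. Luciferase was read by ONE-Glo luminescence after 30 min at room temperature.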
# ELG1-Luc inh – HTS assay for small molecules that inhibit ELG1-dependent DNA repair in human embryonic kidney (HEK293T) cells expressing luciferase-tagged ELG1: Hit Confirmation; shares compounds with ELG1 repair inh; HEK293T ELG1-luciferase levels, luminescence; cells co-treated with 5-fluorouridine; Potency, µM (highest dose often 46.1 µM), without a hit: top-dose activity change, negative = inhibition, usual class: inhibitors; 68% of 670 active; AID 624248, 2012; further: on the % scale 0 is the no-effect control and ±100 the full control effect; nearly all actives have a fitted effect of over 55% in size
# Target sequence (Q96QE3 whole entry, looked up): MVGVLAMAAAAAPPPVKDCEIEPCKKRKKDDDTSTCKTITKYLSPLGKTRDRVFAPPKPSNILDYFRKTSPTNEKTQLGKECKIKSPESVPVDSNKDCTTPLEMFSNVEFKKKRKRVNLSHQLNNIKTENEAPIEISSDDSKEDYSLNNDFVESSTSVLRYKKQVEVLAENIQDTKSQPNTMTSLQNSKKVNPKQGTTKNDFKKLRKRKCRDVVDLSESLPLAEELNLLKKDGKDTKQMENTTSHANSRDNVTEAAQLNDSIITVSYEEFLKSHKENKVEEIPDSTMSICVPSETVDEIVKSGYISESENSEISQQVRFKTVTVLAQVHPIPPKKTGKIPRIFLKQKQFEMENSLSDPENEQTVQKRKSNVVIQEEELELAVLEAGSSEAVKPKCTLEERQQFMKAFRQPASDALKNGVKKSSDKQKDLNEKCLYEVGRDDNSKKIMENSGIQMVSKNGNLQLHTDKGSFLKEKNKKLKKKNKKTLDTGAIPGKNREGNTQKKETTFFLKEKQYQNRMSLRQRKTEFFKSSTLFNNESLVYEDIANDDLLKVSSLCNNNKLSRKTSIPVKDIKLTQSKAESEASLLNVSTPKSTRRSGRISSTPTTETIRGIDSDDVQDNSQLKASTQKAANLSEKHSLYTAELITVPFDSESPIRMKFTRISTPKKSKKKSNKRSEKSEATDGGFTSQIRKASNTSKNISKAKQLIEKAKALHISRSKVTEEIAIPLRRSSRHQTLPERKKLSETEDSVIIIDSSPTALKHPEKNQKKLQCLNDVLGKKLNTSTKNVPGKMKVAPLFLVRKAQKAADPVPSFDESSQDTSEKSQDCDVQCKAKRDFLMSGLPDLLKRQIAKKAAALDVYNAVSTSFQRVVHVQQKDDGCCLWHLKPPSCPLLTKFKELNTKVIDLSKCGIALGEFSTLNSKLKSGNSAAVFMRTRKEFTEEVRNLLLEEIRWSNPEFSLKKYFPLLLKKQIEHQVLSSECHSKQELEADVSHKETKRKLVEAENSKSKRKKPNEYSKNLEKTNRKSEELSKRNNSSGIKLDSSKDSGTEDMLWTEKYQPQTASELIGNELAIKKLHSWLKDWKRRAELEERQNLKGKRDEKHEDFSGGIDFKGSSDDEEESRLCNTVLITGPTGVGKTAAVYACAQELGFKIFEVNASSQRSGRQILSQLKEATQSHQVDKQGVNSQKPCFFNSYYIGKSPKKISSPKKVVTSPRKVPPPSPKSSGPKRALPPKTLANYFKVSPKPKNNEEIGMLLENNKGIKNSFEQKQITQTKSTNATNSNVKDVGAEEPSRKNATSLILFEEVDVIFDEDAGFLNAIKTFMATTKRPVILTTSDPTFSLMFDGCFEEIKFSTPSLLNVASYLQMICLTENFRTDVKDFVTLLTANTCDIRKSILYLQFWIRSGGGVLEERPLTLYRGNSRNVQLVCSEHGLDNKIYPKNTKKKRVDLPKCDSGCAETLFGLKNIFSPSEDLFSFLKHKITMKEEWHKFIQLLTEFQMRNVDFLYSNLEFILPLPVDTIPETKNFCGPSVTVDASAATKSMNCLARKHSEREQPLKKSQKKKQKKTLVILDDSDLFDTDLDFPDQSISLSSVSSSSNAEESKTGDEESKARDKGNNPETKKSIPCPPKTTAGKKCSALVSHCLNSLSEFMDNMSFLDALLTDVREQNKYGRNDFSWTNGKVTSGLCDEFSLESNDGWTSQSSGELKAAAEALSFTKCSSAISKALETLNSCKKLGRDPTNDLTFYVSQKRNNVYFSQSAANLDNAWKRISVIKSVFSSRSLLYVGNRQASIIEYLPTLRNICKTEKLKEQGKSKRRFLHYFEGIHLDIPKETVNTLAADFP
# ELG1 MMS Luc – MMS-stimulated human ELG1 repair inhibition, confirmed. HEK293T luciferase-tagged ELG1 level, MMS stimulated. shares compounds with ELG1 repair inh. Potency, µM (titrated, usually from 46.1 µM), without a hit: at the top dose activity change, negative = inhibition, hits mostly inhibitors. AID 624249. 53% of 670 active; further: on the % scale 0 is the no-effect control and ±100 the full control effect; nearly all actives have a fitted effect of over 60% in size
# ELG1 5-FU – qHTS screen for small molecules that inhibit ELG1-dependent DNA repair: Hit Confirmation with 5FU Viability; cell viability with 5-FU, ELG1-dependent repair; Potency, µM (highest dose often 46.1 µM), for inactives: at the top dose activity change, negative = viability loss, most hits filed as cytotoxic; shares compounds with ELG1 repair inh; 670 tested, under 10 active;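 further: ELG1-luc HEK293T cells cotreated with 5-fluorouridine at 10 µM final; viability measured 16 h after compound addition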
# ELG1 MMS viab – qHTS screen for small molecules that inhibit ELG1-dependent DNA repair: Hit Confirmation with MMS Viability; shares compounds with ELG1 repair inh; Cell viability with MMS, ELG1-dependent DNA repair; Potency, µM (doses to about 46.1 µM), inactives show at the highest dose activity change, negative = viability loss, actives largely listed as cytotoxic; 33% of 670 active; AID 624251, 2012;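 further: ELG1-luc HEK293T cells co-treated with 10 µM MMS; viability read 16 h after compound addition; on the % scale 0 is the no-effect control and ±100 the full control effect; nearly all actives have a fitted effect of over 60% in size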
# Cell viab unstim – qHTS screen for small molecules that inhibit ELG1-dependent DNA repair: Hit Confirmation with Unstimulated Viability Assay. AID 624252, 2012. Potency, µM (top dose mostly 45.9 µM), without a hit: at the highest dose activity change, negative = loss of viability, usual class: cytotoxic. shares compounds with ELG1 repair inh. cell viability counter-screen, unstimulated, luminescence. 8% of 900 active;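 further: compound exposure lasted 16 hours before reading; on the % scale 0 is the no-effect control and ±100 the full control effect; nearly all actives have a fitted effect of over 55% in size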
# An asterisk follows results filed as active; ? = inconclusive; nt = no result given. Sampled rows, rich in hits. Any-hit rate of the full collection: about 3.8%. The call rests on the fitted dose curve; in most records, active means well fitted curve in the direction sought with a large enough effect; inconclusive means small, poorly fitted or top-dose-only effect, or another doubt; inactive means no such curve, though single readings can be large; an effect the other way counts as inactive or inconclusive. Potency means the concentration at half of the fitted maximal effect.
SMILES,Nrf2 block,A549 viability,Nrf2 ARE act,IDH1 R132H inh,ELG1 repair inh,ELG1-Luc inh,ELG1 MMS Luc,ELG1 5-FU,ELG1 MMS viab,Cell viab unstim
O=C(Nc1cccc(NC(=O)c2cccc([N+](=O)[O-])c2)n1)c1cccc([N+](=O)[O-])c1,?,-5%,2%,-7%,2.1µM*,?,6%,-4%,?,?
CCOc1ccc(-c2nn3c(-c4cc(-c5ccccc5)n[nH]4)nnc3s2)cc1,-19%,4%,nt,nt,nt,nt,nt,nt,nt,nt
CCC(C)(C)C1CCc2nc3ccccc3c(C(=O)OC(C)C(=O)Nc3c(C)n(C)n(-c4ccccc4)c3=O)c2C1 (stereo not drawn),?,-20%,0%,-3%,4.1µM*,2.2µM*,25µM*,?,3%,?
CCN(C(=O)COC(=O)CNC(=O)c1ccc2ccccc2c1)c1c(N)n(Cc2ccccc2)c(=O)[nH]c1=O,-4%,9%,0%,8%,nt,nt,nt,nt,nt,nt
Cc1cccn2c(CNCC3(c4ccccc4)CCCC3)c(C(=O)N3CCOCC3)nc12,-3%,-19%,0%,0%,2.9µM*,?,13µM*,-9%,25µM*,?
COc1ccc(-c2nc(-c3cccnc3)no2)cc1,?,5%,0%,8%,?,nt,nt,nt,nt,0%
O=C(Nc1nnc(C2CCCCC2)s1)C1CCN(C(=O)c2ccco2)CC1,-3%,2%,nt,nt,nt,nt,nt,nt,nt,nt
CCOC(=O)c1ccc(N2C(=O)c3n[nH]c(C)c3C2c2ccc(OC)cc2)cc1 (stereo not drawn),?,-17%,3%,-6%,?,nt,nt,nt,nt,nt
CCOc1ccccc1/C=C/c1onc(C)c1S(=O)(=O)N1CCC(C(=O)N2CCCCCC2)CC1,-6%,-5%,4%,-2%,2.9µM*,4µM*,?,?,-6%,-16%
